Test results from PubChem BioAssay AID1578 (Sanford-Burnham Center for Chemical Genomics, 2009).
The campaign covered roughly 290,000 compounds. About 3,000 (1%) were called active. What follows is part of a selection rich in actives, with near analogues and random picks from the rest. Values without a mark were called inactive. Cut-off read from the data, not from the text of the source: active = inhibition mostly above about 36% (no sharp cut-off); inactive = mostly below about 34%.

assay: NOD1 signaling inhibitors, primary screen, cell-based, luminescence, uHTS (AID 1578); settings: NOD1-driven NF-kB luciferase reporter cells, at 4 µM, active compounds read high;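 note: HEK-293T reporter cells stimulated with the NOD1 agonist gamma-tri-DAP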

SMILES | inhibition
CCN(CC)CC(=O)NCc1cc(-c2ccc(OC)cc2)no1 | -8.1%
Cc1ccccc1-n1c(=O)cc(N2CCN(Cc3ccccc3)CC2)[nH]c1=O | -4.3%
CCC1OC2(C)OC(=N)C1(C#N)C(C#N)(C#N)C2c1ccccc1 (stereo not drawn) | -1.7%
CC(C)(C)c1ccc(-c2cn(-c3ccc(Br)cc3)c3[n+]2CCCS3)cc1 | 57.2% (active)
COc1ccc(CN2CCC(n3nccc3NC(=O)c3ccc4c(c3)OCO4)CC2)cc1C | -12.5%
COc1cc2c(cc1OC)C(c1cc(Br)ccc1F)N(C(=O)CCl)CC2 (stereo not drawn) | 37.2% (active)
O=c1c2c(nc3cc(-c4ccc(F)cc4)[nH]n13)CCCC2 | -40.5%
CC1(C)CC(=O)c2sc(NC(=O)c3ccccc3)nc2C1 | -45.6%
CC1(C)CC(=O)c2cc(N=C/C(C(=O)c3ccccc3)=C(\O)c3ccccc3)c(=O)oc2C1 | -21.7%
CCCCCCCn1c2c(c(=N)c3ccccc31)CCC2 | 77.4% (active)
COC(=O)c1c(NC(=O)c2cccs2)sc2c1CCC(C)C2 (stereo not drawn) | -32.6%
CCOC(=O)c1cnc2ccc(OCC)cc2c1NCc1ccccc1OC | 72.7% (active)
Cc1nnc2sc(SCC(=O)Nc3nccs3)nn2c1=O | -2.3%
CCCCNC(=S)Nc1ccc(Cl)cc1 | 0.1%
Cc1ccc2c(c1)N(S(=O)(=O)c1cc(-c3onc(C)c3C)ccc1C)CCO2 | 29.7%
CC(C)CNS(=O)(=O)c1ccc(CCC(=O)Nc2cc(Cl)ccc2Oc2ccccc2)cc1 | 23.4%
CNC(=S)N/N=C/c1c(C)c(C(=O)c2ccc(F)cc2)n2ccccc12 | 0.6%
Cc1nnc(SCC(=O)NC2CC2)s1 | -18.8%
CCN(Cc1cc2ccccc2[nH]c1=O)S(=O)(=O)c1ccc(OC)cc1 | -5.3%
O=C1CN(/N=C/c2ccc([N+](=O)[O-])o2)C(=O)N1 | -4.5%
CC1CCCC(C)N1C(=O)Cn1nnc(-c2ccc([N+](=O)[O-])cc2)n1 (stereo not drawn) | -36.1%
Cc1ccc(C)c(N2CCN(C(=O)CCS(=O)(=O)c3cccc4nonc34)CC2)c1 | 1.8%
O=C(Nc1ccc(Cl)cc1)c1cc2c(cc1O)[nH]c1ccccc12 | 43.7% (active)
O=C(O)c1cccc(Nc2c3ccccc3nc3ccccc23)c1 | -9%

SMILES | inhibition
CCCCCCC(C)NC(=S)Nc1cc(S(=O)(=O)N(C)C)ccc1C (stereo not drawn) | -10.2%
CN(/N=C/c1cc(Cl)ccc1O)C1=NS(=O)(=O)c2ccccc21 | 30.8% (active)
COC(=O)c1ccc(Cl)c(NC(=O)c2cccc([N+](=O)[O-])c2C)c1 | -17.4%
CSc1ccc(S(=O)(=O)N2CCC(C(=O)NCCN3CCOCC3)CC2)cc1 | -17.3%
COc1ccc(-n2c(=O)c(CCC(=O)N(C)Cc3ccccc3C)nc3ccccc32)cc1 | -8.4%
CCC(=O)N1CCc2cc(S(=O)(=O)NCCC(=O)N3CCN(c4ccccc4)CC3)ccc21 | -26.5%
CC(=O)N1[C@H](Cc2ccccc2)C=C[C@]1(C)C(=O)NCCc1c[nH]c2ccccc12 | -15.7%
Cn1c(-c2csc(-c3ccccc3)n2)n[nH]c1=S | -29.3%
CC(C)(C)c1cc(C(=S)N2CCN(CCO)CC2)cc(C(C)(C)C)c1O | 11.9%
O=C(COC(=O)COc1ccccc1Cl)Nc1ccccc1OC(F)F | -10.4%
CC(NS(=O)(=O)c1ccc2[nH]c(=O)c(=O)[nH]c2c1)C(=O)O (stereo not drawn) | -25.3%
O=c1c(/C=N\NS(=O)(=O)c2ccccc2)coc2ccc(Cl)cc12 | 69.9% (active)
CCn1nc(C)cc1-c1nnc(Sc2ncc([N+](=O)[O-])s2)n1C | 35.4% (active)
CN(C)c1ccc(Nc2ncnc3ccc(Br)cc23)cc1 | 53.8%
O=[N+]([O-])c1cc(Cl)c2cccnc2c1O | -7.9%
c1csc(-c2ccc(N3CCOCC3)nn2)c1 | -11.8%
CCn1cc(C(=O)NCCCOC)c(=O)c2cc(S(=O)(=O)N(C)C3CCCCC3)ccc21 | -10.9%
Cc1ccc(C(=O)CC2(O)C(=O)N(C)c3ccccc32)s1 (stereo not drawn) | -9.2%
Cc1nn(CC(=O)NCC(C)c2ccccc2)c(=O)c2cccn12 (stereo not drawn) | -28.8%
CCOc1ccc(NC(=O)Nc2cc(OCC(F)(F)F)cc(OCC(F)(F)F)c2)cc1 | -32.9%
CC1CCCCC1NC(=O)CCCn1c(=S)[nH]c2ccsc2c1=O (stereo not drawn) | -13.7%
Cn1c(=O)c2nc(Cl)c(-c3ccccc3)nc2n(C)c1=O | -30.8%
CCCCC(=O)Nc1nc2c(s1)COc1ccccc1-2 | 62.4% (active)
O=C1C(=O)N(CCCN2CCOCC2)C(c2ccc([N+](=O)[O-])cc2)/C1=C(/O)c1ccc2c(c1)OCO2 (stereo not drawn) | -24.9%

SMILES | inhibition
Cc1[nH]n(-c2ccccc2)c(=O)c1/C=N/N1C(=O)c2ccc3c4c(ccc(c24)C1=O)CC3 | 90.8% (active)
O=C(O)CCCn1cc(NC(=O)c2c(F)cccc2F)cn1 | -50.2%
Cc1nn(-c2ccccc2)c2c1P(=O)(O)/C(=C1\N(C)c3ccccc3C1(C)C)C=N2 | -9%
CC(NC(=O)C1CCCC1)C1CC2CCC1C2 (stereo not drawn) | 96.5% (active)
O=C1C(Cl)=C(NCCCO)C(=O)c2ccccc21 | -20.7%
O=C(CSc1nccc(=O)[nH]1)NC1CCCC1 | -1.9%
O=C(N/N=C/c1ccccc1)c1ccc(-c2ccccc2)cc1 | -17.2%
N#Cc1cccc(-n2c(-c3ccccc3)nnc2-c2ccccc2)c1C#N | 11.5%
O=C(COC(=O)c1sc2cc(Cl)ccc2c1Cl)Nc1ncc(Cl)cc1Cl | -10.9%
O=c1c(Cc2ccc(F)cc2)c(O)ccn1C1CC1 | 51.7% (active)
CCC(C)C(Nc1ncnc2scc(-c3ccccc3)c12)C(=O)O (stereo not drawn) | -21%
COc1ccccc1NC(=O)CCCN1C(=O)C(c2ccccc2)Oc2cccnc21 (stereo not drawn) | -2.8%
COc1ccc(/C(C)=N/OC/C(O)=C(\C#N)c2nc3ccccc3[nH]2)cc1OC | 5.6%
Clc1ccc2nnnc(-c3ccccc3)c2c1 | 63.1% (active)
Cc1ccc(O)c(Nc2ncnc3ccc([N+](=O)[O-])cc23)c1 | 28.1%
Cc1cc(C(=O)Nc2nnc(C(F)(F)F)s2)cs1 | -7.7%
CC(=O)Nc1ccc(C2=NN(c3ccccc3)C(c3cccs3)C2)cc1 (stereo not drawn) | -0.7%
O=C(O)c1ccc(COc2ccc(CO)cc2Cl)cc1 | -26.3%
O=C(Nc1cccnc1)Nc1ccccc1Cl | -8.9%
Cc1ccc(NS(=O)(=O)c2ccc3[nH]c(=O)[nH]c3c2)c(C)c1 | -12.1%
CC(C)=CCN1CCN(C/C(Cl)=C/c2ccccc2)CC1CCO (stereo not drawn) | 1.6%
COc1ccc(C(=O)/C=C/C(=O)N(CC(=O)NCCC(C)C)Cc2cccs2)c(O)c1 | 86.8% (active)
O=[N+]([O-])c1ccc(Sc2cccc[n+]2[O-])c2nonc12 | 106% (active)
O=S(=O)(C/C(=C/CO)S(=O)(=O)c1ccccc1)c1ccccc1 | 100% (active)

SMILES | inhibition
CCCOc1ccc(/C=C/C(=O)Nc2ccc([N+](=O)[O-])cc2)cc1 | 76.6% (active)
O=C(COC(=O)c1ccc[nH]c1=O)NCCc1ccc(Cl)cc1Cl | -4.3%
COC(=O)c1cnn(-c2ccc(Cl)cc2)c1/C=N/NC(N)=S | 5.8%
O=C1N(c2ccccc2)C[C@@H]2C[C@@H](c3cccc4c3OCO4)N3CCC[C@@]123 | -27.6%
COc1cccc(NC(=O)CC(=O)c2ccc([N+](=O)[O-])cc2)c1 | -3.4%
Cc1ccc(NC(=O)CCOc2ccccc2)cc1 | -12.7%
Cc1cc(NS(=O)(=O)c2ccc(NC(=O)C(C)Oc3ccc(Cl)cc3)cc2)no1 (stereo not drawn) | 6.9%
CN(C)S(=O)(=O)c1cccc(N=C2NN=C(c3ccccc3)CS2)c1 | 26.1%
C/C(=N\N=c1/sc2ccccc2n1C)c1ccccn1 | -61.2%
O=C(COc1ccccc1Cl)NNC(=O)c1cc(S(=O)(=O)N2CCOCC2)ccc1N1CCCC1 | -47.2%
Cc1cccc(COCC(CC(C)C)N2CCN(C(=O)c3ccc(C(C)(C)C)cc3)CCC2=O)c1 (stereo not drawn) | 77% (active)
O=S(=O)(c1ccc(F)cc1)c1snnc1-c1ccccc1 | 24.9%
CCN(CC)C(=O)CSc1nc(O)cc(=O)n1-c1ccccc1OC | -12.3%
Cc1ccc(C)c(C(=O)CN2C(=O)c3ccccc3S2(=O)=O)c1 | 9.1%
O=C1C2C3C=CC(C3)C2C(=O)N1c1ccncc1 (stereo not drawn) | 29.4%
CC(=O)N1N=C(N)SC1c1cccc([N+](=O)[O-])c1 (stereo not drawn) | -38.8%
COc1ccc(CS(=O)(=O)/C(Cl)=C(/Cl)C(=O)Nc2ccc(OC)nc2)cc1 | 78.4% (active)
Cc1oc2c(c(=O)c1C)C(=O)CC(c1ccccc1)C2 (stereo not drawn) | -15.6%
O=C(Nc1sc2c(c1C(=O)O)CCC2)c1ccccc1Cl | 17.5%
COCCn1c(SCC(=O)Nc2ccccc2C(F)(F)F)nc2ccccc2c1=O | -11.7%
O=C(O)/C=C/c1cccnc1 | -4.2%
